Molecules are shown by their SMILES. Among all 120,000 compounds or so, about 5,300 (4.4%) were called active. Where a call stands in place of a potency, no number is given. Not shown: some 22% with an inconclusive outcome. The call rests on the fitted dose curve; in most records, active means well fitted inhibition curve with a large enough effect; inconclusive means small, poorly fitted or top-dose-only effect; inactive means no such curve, though single readings can be large or run the other way. The full list was thinned out, with actives kept by preference.
Potency means the concentration at half of the fitted maximal effect.

The nature of this assay: qHTS Primary assay for Inhibitors of Plasmodium falciparum Dd2 growth in vitro. Further: nearly all actives have a fitted effect of over 65% in size. The following applies: P. falciparum Dd2 growth, SYBR Green, 72 h; series mostly up to 28.9 µM. Put shortly: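 Infected erythrocytes (Dd2, 0.3% parasitemia, 2.5% hematocrit final) are added to compound in RPMI-1640/Albumax II medium, grown 72 h at 37C in low oxygen, then lysed with saponin/Triton-X containing SYBR Green and read by fluorescence.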
For the compound `COc1ccc(NC(=O)CSc2nccn2C2CCCC2)cc1OC`, the Potency entry was “inactive”.
For `Cn1cc(CN2CCCN(C(=O)c3ccco3)CC2)c(-c2ccc(C3CCCCC3)cc2)n1`, the Potency was 8.91 µM (active).
As for `COC[C@H]1CCCN1C(=O)C(C)[C@@H]1CC[C@@]2(C)CC[C@H](NC(C)=O)[C@@H](C)[C@@H]2[C@H]1O` (stereo partly specified), the Potency result is “inactive”.
Turning to `COc1ccccc1N1CCN(CCCNC(=O)c2cnn(-c3ccccc3Cl)c2C2CCN(C(=O)OC(C)(C)C)CC2)CC1`, the Potency is 1.41 µM (active).
For `CC1=C[C@@H](CNC(C)C)[C@H](C(C)C)C[C@H]1Cc1nnc(-c2ccncc2)o1`, the Potency result was “inactive”.
`O=C(NCc1ccco1)N1CC2CC(C1)[C@H]1CCCC(=O)N1C2` (stereo partly specified): the Potency entry is “inactive”.
As to `O=[S+]([O-])(Nc1cccnc1)c1ccc2c(c1)OCCN(Cc1ccc(F)cc1)C2`, the Potency entry is “inactive”.
In the case of `COc1ccc(C(=O)N2CCCOCCNC(=O)CC2)c(OC)n1`, the Potency entry was “inactive”.
For `CC(C)c1cc(C(=O)NCc2cccnc2Oc2ccc(F)cc2F)on1`, the Potency entry was “inactive”.
`COCC1CN(C(C)=O)CC12CCN(C(=O)NCc1cccc(OC)c1)CC2` (stereo unspecified): the Potency entry is “inactive”.
On to `COc1ccc(-c2nc(S(=O)(=O)c3ccccc3)c(N3CCCCC3)o2)cc1`, for which the Potency entry is “inactive”.
Regarding `CC(C)(C)CC(=O)N1CC[C@@H](CC(=O)O)[C@@H](CCN2CCN(c3ccc(F)cc3)CC2)C1`, the Potency result is “inactive”.
To `O=C(CSc1nc(=O)[nH]c2c1CCCC2)Nc1cc(C(F)(F)F)ccc1Cl` belongs “inactive”; to `COc1ccc(C2Sc3ccccc3NC3=C2C(=O)c2ccccc23)c(OC)c1OC` (stereo unspecified), 0.316 µM (active); to `CC(C)CCN1CCC(N2CCN(C(=O)C3CCC3)CC2)C1=O` (stereo unspecified), “inactive”.
With `CNC(=O)[C@@H]1CN(C(=O)c2ccc3ccccc3n2)C[C@H]1COC`, the Potency entry was “inactive”.
Turning to `Cc1ccc(CN2CCc3nc(N4CCN(C)CC4)ncc3C2)cc1`, the Potency result was “inactive”.
As to `O=C(c1ccc2cc[nH]c2n1)N1CCOCC1`, the Potency result was “inactive”.
`O=C(Cc1ccc(F)cc1)N1CCCC(c2nn(-c3ccc(Cl)cc3)c(=O)[nH]2)C1` (stereo unspecified): the Potency result was “inactive”.
Take `COc1ccc(Cl)cc1NC(=O)CSc1nc(=O)[nH]c2c1CCCC2`: the Potency result was “inactive”.
For the compound `CCN1CCc2nc3sc(C(=O)Nc4ccccc4OC(F)(F)F)c(N)c3cc2C1`, the Potency was 10 µM (active).
As to `O=C1Nc2ccccc2CC12CCCN2Cc1ccccc1` (stereo unspecified), the Potency is 10 µM (active).
`CC1=C[C@@H](CNC(=O)NC(C)C)[C@H](C(C)C)C[C@H]1Cc1nnc(-c2ccncc2)o1`: the Potency result was “inactive”.
On to `Cc1nc(SCC(=O)N2CCN(c3ccccc3)CC2)[nH]c(=O)c1C`, for which the Potency result was “inactive”.
For `COCCNC(=O)[C@@H]1C[C@@H](O)CN1C1CCN(C(=O)CCc2ccccc2)CC1`, the Potency entry is “inactive”.
As for `COc1ccccc1CNC(=O)c1ccc(-n2c(C)cc3c2CCCC3)cc1`, the Potency was 11.2 µM (active).
Consider `CCN(CCCNC(=O)c1nnn2cc(-c3ccccc3)[nH]c(=O)c12)c1ccccc1`, for which the Potency was 8.91 µM (active).
To `Cc1ccc(C)c(Oc2c(C(F)(F)F)oc3c(CN4CCN(C)CC4)c(O)ccc3c2=O)c1` belongs 0.501 µM (active); to `O=C(N[C@@H]1CN(Cc2c(F)cccc2F)C[C@H]1CO)c1ccccc1`, “inactive”.
To `CC(C)NC(=O)Cc1ccc(N(Cc2cccc(F)c2)C(=O)c2ccco2)cc1` belongs “inactive”.
With `CC(C)c1noc(-c2cn(C3CCN(C(=O)c4cccc(C#N)c4)CC3)nn2)n1`, the Potency entry was “inactive”.
On to `COc1ccc(CN2C[C@H]3CN(Cc4ccccc4)CCN3C2=O)cc1`, for which the Potency result was “inactive”.
On to `Cc1ccc(NC(=O)N2CC[C@H]3C(=O)NCCCCCN(Cc4cccnc4)[C@@H]3C2)cc1C`, for which the Potency was 8.91 µM (active).
On to `C[C@@H](NC(=O)COc1ccccc1)c1c(-c2ccc(F)cc2)noc1C(=O)O`, for which the Potency result was “inactive”.
As for `COc1ccc(C(=O)Nc2ccc3nc(N4CCCCC4)cc(C)c3c2)cc1OC`, the Potency is 3.16 µM (active).
As to `Cc1ccc(CN2CCC(C3CCN(C)CC3)C2)o1` (stereo unspecified), the Potency entry is “inactive”.
On to `CCOC(=O)c1c(C)[nH]c(CCC(=O)NCCCN2CCN(c3cc(C)ccc3C)CC2)c1C`, for which the Potency was 10 µM (active).
As for `CCC(CC)NC(=O)C1Cn2cccc2C(=O)N1` (stereo unspecified), the Potency entry is “inactive”.
As for `Cc1nn(C)cc1CN(C)C(=O)C1CN(S(=O)(=O)c2cccnc2)CC12CCCCC2` (stereo unspecified), the Potency result was “inactive”.
On to `COC1C(=O)N(c2cccc(F)c2)C12CCN(C(=O)NCc1ccc(C)cc1)CC2` (stereo unspecified), for which the Potency entry is “inactive”.
On to `COCCOC1CN(C2CCN(C(=O)c3ccc(OC)nc3)CC2)C12CCCCC2` (stereo unspecified), for which the Potency entry is “inactive”.
To `COc1cccc(C2Cn3nnc(-c4nc(-c5ccccc5F)no4)c3CO2)c1` (stereo unspecified) belongs “inactive”; to `COc1ccc(NC(=O)N2CCC(O)(c3csc(CN4CCc5ccccc5C4)n3)CC2)cc1`, “inactive”.
As to `COCC(=O)Nc1nc2c(s1)C[C@@H]1[C@](C)(CO)[C@H](O)CC[C@@]1(C)[C@@H]2CC(=O)NCCN1CCOCC1`, the Potency result was “inactive”.
The figure for `Cc1ccccc1CN1CCC(CNC(=O)c2cc3ccc4cccnc4c3[nH]2)CC1` is 10 µM (active); for `COc1ccc(S(=O)(=O)N[C@H]2C[C@H]3C(=O)NC[C@@H](CCC(=O)N4CCc5ccccc54)N3C2)cc1` it is “inactive”.
Regarding `COc1ccccc1OCCNC(=O)c1cn2ccnc(-c3ccc(C)cc3)c2n1`, the Potency entry was “inactive”.
With `Cc1cccc(C(=O)N2CCC(CC(=O)NCc3ccccc3)C2)c1` (stereo unspecified), the Potency result was “inactive”.
For the compound `COc1ccc(N2CCN(C(=O)c3cn(C)c4ccc(S(=O)(=O)N5CCOCC5)cc4c3=O)CC2)cc1`, the Potency entry is “inactive”.
Turning to `NC(=O)c1cccc(-c2ccc3c(n2)CN(Cc2ccc(C(F)(F)F)cc2)C(=O)CO3)c1`, the Potency entry was “inactive”.
`CCc1ccc(CNC(=O)c2cc3c(=O)n(CC)c4ccccc4c3s2)cc1`: the Potency result was “inactive”.
The entry for `CS(=O)(=O)Cc1ccc(-c2cccc(OCc3ccccc3F)c2)nc1` is “inactive”; for `O=c1[nH]c(C2CCCN(Cc3ccccn3)C2)nn1-c1ccc(Cl)cc1` (stereo unspecified) it is 1.41 µM (active); for `COc1ccc(NC(=O)Cn2cc(C(=O)c3ccncc3)c(=O)c3cc(C)ccc32)cc1Cl` it is “inactive”.
Take `Cn1cc(CC(=O)N2CCCc3ncc(C(=O)NCc4ccc(F)cc4)cc32)c2ccccc21`: the Potency entry was “inactive”.
In the case of `COc1cccc(CC(=O)NC2CCN(c3cc(-c4ccccc4)[nH]n3)C2)c1` (stereo unspecified), the Potency result is “inactive”.
With `COC(=O)c1ccccc1NC(=O)c1ccc(COc2ccccc2Cl)o1`, the Potency entry was “inactive”.
On to `COc1ccc(CC(=O)N2CCC(Cc3nc(-c4ccccc4)no3)CC2)cc1OC`, for which the Potency entry is “inactive”.
Turning to `CCN(CC)CCNC(=O)CN1N=C(c2ccc(OC)cc2)CCC1=O`, the Potency entry is “inactive”.
With `CC1=C[C@@H](CN2CCN(CCO)CC2)[C@H](C(C)C)C[C@H]1Cc1nnc(-c2ccc(C)cc2)o1`, the Potency entry is “inactive”.
On to `CCOc1ccc2c(n1)CCN(C(=O)c1ccccc1C)C2`, for which the Potency result was “inactive”.
`CCOC(=O)N1CCc2c(sc3c2C(=O)NC(c2ccccc2F)N3)C1` (stereo unspecified): the Potency result was “inactive”.
For the compound `Cc1ccc(CNC(=O)N2CCCOCCNC(=O)[C@@H]3CCC[C@@H]32)cc1`, the Potency entry is “inactive”.
On to `CC1(C)[C@H](Cc2cc(-c3ccccc3)on2)C[C@@H]1NS(C)(=O)=O`, for which the Potency entry was “inactive”.
As to `COc1cccc(-c2ccnc3nc(-c4ccccc4OC)nn23)c1`, the Potency result is “inactive”.
In the case of `CC(C)CNC(=O)N1C[C@@H](Oc2cccnc2)C[C@H]1C(=O)N1CCOCC1`, the Potency result was “inactive”.

(Values after PubChem BioAssay AID1347417 (National Center for Advancing Translational Sciences (NCATS), 2020).)
